The supplement of paper PMC6555819

system: THRa:RXRa (NR concentration 90 nM, RXRa partner concentration 90 nM); assay: PBM binding z-score (relative to random genomic background probes); higher = stronger binding; sequences stand for … in GC…GCGATTGACAGCGTAGAATGAAGG
Procedure, shortened: (§1)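 Custom Agilent 4×180K protein-binding microarrays carried double-stranded probes. Their 34-nt variable regions held direct-repeat seeds, single-nucleotide variants, half-site ablations and random human genomic background sequences. Arrays were incubated 1 h with ligand-free nuclear receptor dimers in PBS pH 7.4, 2% milk, 0.02% Triton X-100, 1 mM DTT, 0.2 mg/mL BSA and 0.4 mg/ml salmon testes DNA. Antibodies against each partner (one per run) detected binding, and scanned fluorescence was regression-normalized. Binding z-scores use random background probes as reference.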

Going from ACTATTAGTTGACACGAGGGCAACCGATAGGTTG to TCATTTAGGTAAAAGGTGAAAGTCGGTGTGGTAA, the PBM binding z-score falls from 3.07 to 2.14.

First: ACTAGCAAGCCAAGTTTGGGTCACTCAAACAAAG
Second: AAAATGAGGTTATACGTAGATCAGGGAAGAAAGT
The PBM binding z-score of the first is lower: 2.09 for the first, 2.24 for the second.

Compared with CATGCAGGGTCAGCTAGGCCAGAGTAGGGACGGC, GTACCAAGGTTAATAGGTCGTTGATGAGTAGGCG is lower in PBM binding z-score: 3 for the first, 1.68 for the second.

Going from GCTTGTAGATCAAGGTTAAGGAAGACTAAGCTAA to CGAACTAGGTCATTTACAGGACAGTGAATAGTAA, the PBM binding z-score rises from 1.25 to 2.89.

First: CGAACTAGGTCAGAACAGGACAGTGAAGGATGAT
Second: TCTCGGAGGACACGAAAGATCAGAGCTCGACATC
The PBM binding z-score of the first is higher: 3.41 for the first, 1.2 for the second.

Going from GGAACGAGTGCATTCGAGTTGATAGCATGGCGAT to TTCCCAAGGTGAAAGGTCGTTGATGCACGCCTTG, the PBM binding z-score rises from 1.92 to 3.6.

First: ACTCGGAGGACCAAGGTCAGAGCTACGCCAGTGA
Second: TGAATGAGCTTATAAGATCAGGGAACGTTGCAAA
The PBM binding z-score of the first is higher: 2.44 for the first, -0.371 for the second.

Going from TATACAGGGTCAAAGGCCAGAGTACGAATGTCGA to TCGTATAGGTAAAGGTGAAAGTCGAACGATATGA, the PBM binding z-score falls from 3.76 to 1.24.

First: TTACCAAGGAGAAAGGTCGTTGATGCACGCCTTG
Second: CAGCCTAGGTCAAGGCCAGTATAGGAGGAACGTT
The PBM binding z-score of the first is lower: 1.48 for the first, 2.75 for the second.

Going from TCGAGTAGGTTAGTCGGGGCATTCATCCAACATA to ACAGACCGGTGAGTGAAGGTAACTCAGCTGGACG, the PBM binding z-score falls from 1.19 to 0.21.

Going from CTTAGCAGGCCAATCTGGGTCACTCAAGGCTTGA to ATCTCGAGGTAACAAGTTCAGTGAAAGAGAGGAC, the PBM binding z-score falls from 3.77 to 2.31.

First: GCGACTGGTGCAAAGCAGGTTACCATAAGGTTGG
Second: TAGCCTAGGTCGGATCGGGCCAGTATACGCTATA
The PBM binding z-score of the first is lower: 1.93 for the first, 2.67 for the second.

Going from GCTTGTAGATCAAGATTAAGAAAGACTAAGCTAA to CAAACTAGGTCAGAGAGGTCAAAGTCCGTGCGTA, the PBM binding z-score rises from -0.364 to 4.43.

First: TAGCCTGGGTCATGCGGGCCAGTATAGTGTCGGC
Second: CAACCAAGGTGAACAAGGTCGTTGATTACTATTC
The PBM binding z-score of the first is lower: 2.46 for the first, 3.44 for the second.

Going from TATACAGGGTCAAAGGCCACAGTACGAATGTCGA to AGTCAAAGTTCAATAGGTAACGTAAGATTCAGCT, the PBM binding z-score falls from 3.53 to 1.72.

Going from CAAACAGGGTCAGCTAGGCCAGAGTAGGGACGGC to TGTCAAAGTTCAAAGGTAACGTAAGTATCCACAC, the PBM binding z-score rises from 2.94 to 3.53.

First: TAGTCTAGGTCAGATCGGGCCAGTATACGCTATA
Second: TCTCGGAGGACACGAAAGGTAAGAGCTCGACATC
The PBM binding z-score of the first is higher: 4.26 for the first, 2 for the second.

Compared with AGTCAAAGTTCATCTAGGTAAGGTAAGATATGCT, CGTCCAAGGTCAAAGGGCAGTGAAGAGATGACGG is higher in PBM binding z-score: 3.19 for the first, 4.14 for the second.

Going from TAGCCTAGGTCTTTGGGCCAGTATAGTACGCATC to TTACCAGGGTGAAAGGTCGTTGATGCACGCCTTG, the PBM binding z-score rises from -0.218 to 2.9.

Compared with CGTCCAAGGTCAGAGAGGTCAATGAATGCCGAGT, TCATATAGGTAATACAGGTGAAAATCGGCATCTA is lower in PBM binding z-score: 4.53 for the first, 0.836 for the second.

system: THRa homodimer (NR concentration 90 nM); assay: as above
Procedure, shortened: as §1

Compared with ACTATTAGTTGACACGAGGGCAACCGATAGGTTG, TCATTTAGGTAAAAGGTGAAAGTCGGTGTGGTAA is higher in PBM binding z-score: 0.699 for the first, 0.844 for the second.

Compared with ACTAGCAAGCCAAGTTTGGGTCACTCAAACAAAG, AAAATGAGGTTATACGTAGATCAGGGAAGAAAGT is lower in PBM binding z-score: 0.807 for the first, 0.727 for the second.

Compared with CATGCAGGGTCAGCTAGGCCAGAGTAGGGACGGC, GTACCAAGGTTAATAGGTCGTTGATGAGTAGGCG is lower in PBM binding z-score: 0.624 for the first, 0.196 for the second.

Going from GCTTGTAGATCAAGGTTAAGGAAGACTAAGCTAA to CGAACTAGGTCATTTACAGGACAGTGAATAGTAA, the PBM binding z-score rises from -0.259 to 0.896.

Going from CGAACTAGGTCAGAACAGGACAGTGAAGGATGAT to TCTCGGAGGACACGAAAGATCAGAGCTCGACATC, the PBM binding z-score falls from 0.173 to 0.159.

Compared with GGAACGAGTGCATTCGAGTTGATAGCATGGCGAT, TTCCCAAGGTGAAAGGTCGTTGATGCACGCCTTG is higher in PBM binding z-score: -1.23 for the first, 1.4 for the second.

Compared with ACTCGGAGGACCAAGGTCAGAGCTACGCCAGTGA, TGAATGAGCTTATAAGATCAGGGAACGTTGCAAA is lower in PBM binding z-score: 1.17 for the first, -1.18 for the second.

First: TATACAGGGTCAAAGGCCAGAGTACGAATGTCGA
Second: TCGTATAGGTAAAGGTGAAAGTCGAACGATATGA
The PBM binding z-score of the first is higher: 0.87 for the first, -0.212 for the second.

First: TTACCAAGGAGAAAGGTCGTTGATGCACGCCTTG
Second: CAGCCTAGGTCAAGGCCAGTATAGGAGGAACGTT
The PBM binding z-score of the first is lower: -0.13 for the first, 0.86 for the second.

Going from TCGAGTAGGTTAGTCGGGGCATTCATCCAACATA to ACAGACCGGTGAGTGAAGGTAACTCAGCTGGACG, the PBM binding z-score falls from 0.047 to -0.915.

Compared with CTTAGCAGGCCAATCTGGGTCACTCAAGGCTTGA, ATCTCGAGGTAACAAGTTCAGTGAAAGAGAGGAC is higher in PBM binding z-score: 0.497 for the first, 0.969 for the second.

First: GCGACTGGTGCAAAGCAGGTTACCATAAGGTTGG
Second: TAGCCTAGGTCGGATCGGGCCAGTATACGCTATA
The PBM binding z-score of the first is higher: -0.397 for the first, -0.787 for the second.

Compared with GCTTGTAGATCAAGATTAAGAAAGACTAAGCTAA, CAAACTAGGTCAGAGAGGTCAAAGTCCGTGCGTA is higher in PBM binding z-score: -0.81 for the first, 2.45 for the second.

Going from TAGCCTGGGTCATGCGGGCCAGTATAGTGTCGGC to CAACCAAGGTGAACAAGGTCGTTGATTACTATTC, the PBM binding z-score rises from -0.102 to 2.06.

First: TATACAGGGTCAAAGGCCACAGTACGAATGTCGA
Second: AGTCAAAGTTCAATAGGTAACGTAAGATTCAGCT
The PBM binding z-score of the first is higher: 1.28 for the first, 0.00177 for the second.

First: CAAACAGGGTCAGCTAGGCCAGAGTAGGGACGGC
Second: TGTCAAAGTTCAAAGGTAACGTAAGTATCCACAC
The PBM binding z-score of the first is higher: 0.733 for the first, 0.176 for the second.

First: TAGTCTAGGTCAGATCGGGCCAGTATACGCTATA
Second: TCTCGGAGGACACGAAAGGTAAGAGCTCGACATC
The PBM binding z-score of the first is higher: 0.664 for the first, 0.0945 for the second.

Compared with AGTCAAAGTTCATCTAGGTAAGGTAAGATATGCT, CGTCCAAGGTCAAAGGGCAGTGAAGAGATGACGG is higher in PBM binding z-score: 0.886 for the first, 1.86 for the second.

Compared with TAGCCTAGGTCTTTGGGCCAGTATAGTACGCATC, TTACCAGGGTGAAAGGTCGTTGATGCACGCCTTG is higher in PBM binding z-score: -0.674 for the first, 0.639 for the second.

Compared with CGTCCAAGGTCAGAGAGGTCAATGAATGCCGAGT, TCATATAGGTAATACAGGTGAAAATCGGCATCTA is lower in PBM binding z-score: 2.88 for the first, 0.391 for the second.
